# Reference: PubChem BioAssay (Tox21)
# Inconclusive results are not listed. A call without a number means that no potency is given here. Values without a mark were called inactive. Activity calls are given as the source filed them. Unless noted, the call rests on the fitted dose curve; in most records, active means well fitted curve in the direction sought with a large enough effect in the repeat runs; inconclusive means weak or mixed curves; inactive means no such curve, though single readings can be large; an effect the other way counts as inactive or inconclusive.
# Assays:
# [1] = target: Luciferin 4-monooxygenase (Photinus pyralis) (UniProt P08659); test: qHTS assay to identify small molecule inhibitors of firefly luciferase (AID 1224835); further: nearly all actives have a fitted effect of over 25% in size; further: potency means the concentration at half of the fitted maximal effect; on activity change, negative = inhibition: series mostly up to about 120 µM
# Summary of the method: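 Inhibition of purified Photinus luciferase is measured by luminescence. Substrate levels (D-luciferin, ATP) sit at their KM values. Each compound is tested in a concentration series.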
# [2] = qHTS assay to identify small molecule agonists of the constitutive androstane receptor (CAR) signaling pathway - cell viability counter screen (AID 1224836); further: nearly all actives have a fitted effect of over 45% in size; further: potency means the concentration at half of the fitted maximal effect; on viability change, negative = cytotoxic: series mostly up to about 92 µM
# Summary of the method: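 Viability read-out: CellTiter-Fluor fluorescence after 23 h compound exposure at 37 C/5% CO2 in double-stable HepG2-CYP2B6-hCAR cells, with PK11195 present at 0.75 uM final; compounds tested in 15-point titration.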
# [3] = qHTS assay to identify small molecule antagonists of the constitutive androstane receptor (CAR) signaling pathway - cell viability counter screen (AID 1224837); further: nearly all actives have a fitted effect of over 45% in size; further: potency means the concentration at half of the fitted maximal effect; on activity change, negative = cytotoxicity: series mostly up to about 92 µM
# Summary of the method: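 Read-out: CellTiter-Fluor fluorescence after 23 hr at 37 C/5% CO2. Cells: HepG2 double-stable for hCAR and CYP2B6-2.2kb. Compounds tested at 15 concentrations in the presence of CITCO, final concentration 50 nM.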
# [4] = target: Nuclear receptor subfamily 1 group I member 3 (Homo sapiens) (UniProt Q14994); test: qHTS assay to identify small molecule antagonists of the constitutive androstane receptor (CAR) signaling pathway (AID 1224838);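 further: HepG2 cells stably expressing hCAR with CYP2B6 luciferase reporter stimulated by CITCO; nearly all actives have a fitted effect of over 40% in size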; further: potency means the concentration at half of the fitted maximal effect
# Summary of the method: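 Read-out: ONE-Glo luciferase luminescence after 30 min at room temperature. HepG2-CYP2B6-hCAR double-stable cells, compounds in 15-point titration plus 50 nM CITCO final, 24 h at 37 C/5% CO2.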
# [5] = target: Nuclear receptor subfamily 1 group I member 3 (Homo sapiens) (UniProt Q14994); test: qHTS assay to identify small molecule agonists of the constitutive androstane receptor (CAR) signaling pathway (AID 1224839); further: nearly all actives have a fitted effect of over 15% in size; further: potency means the concentration at half of the fitted maximal effect;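 on activation: HepG2 cells stably carrying human CAR and a CYP2B6 luciferase reporter; series mostly up to about 92 µM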
# Summary of the method: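 Luminescence read-out (ONE-Glo, 30 min, room temperature) from double-stable HepG2-CYP2B6-hCAR cells exposed 24 h to 15-point compound series in presence of 0.75 uM PK11195 final.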
# [6] = qHTS assay to identify small molecule antagonists of the estrogen related receptor signaling pathway with the pleiotropic PPARgamma coactivator (PGC) from Tox21 10K library (AID 1224841; call rule not given here; further: actives are mostly falling curves and most rising ones were filed inactive; nearly all actives have a fitted effect of over 50% in size; further: potency means the concentration at half of the fitted maximal effect; on activity, negative = inhibition: series mostly up to about 92 µM)
# Summary of the method: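 Luminescence read-out (One-Glo luciferase reagent, 30 min at room temperature) from PGC/ERR cells exposed to DMSO-dissolved test compounds for 18 h at 37 C; cells, 2,000 per well, had been preincubated 6 h before compound transfer.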
# [7] = target: Thyrotropin receptor (Homo sapiens) (UniProt P16473); test: qHTS assay to identify small molecule agonists of the thyroid stimulating hormone receptor (TSHR) signaling pathway (AID 1224843; calls by dose curve; further: nearly all actives have a fitted effect of over 45% in size; further: potency means the concentration at half of the fitted maximal effect)
# Summary of the method: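 A cell-based cAMP HTRF format was run in TSHR-transfected HEK293 cells, 800 per well. Treatment: 30 min, room temperature. Detection: 1 h with labelled cAMP and anti-cAMP cryptate. Concentration-response over 15 points, three replicates.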
# [8] = qHTS assay to identify small molecule agonists of the hypoxia (HIF-1) signaling pathway - cell viability counter screen (AID 1224844; calls by dose curve; further: nearly all actives have a fitted effect of over 50% in size; further: potency means the concentration at half of the fitted maximal effect)
# Summary of the method: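 CellTiter-Glo luminescence read-out, 30 min RT, taken in the same wells as the beta-lactamase HRE reporter assay; HRE-bla ME-180 cells, 0.5% dialyzed FBS, 17 hr compound treatment at 37C, 5% CO2.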
# [9] = qHTS assay to identify small molecule antagonists of the estrogen related receptor signaling pathway with the pleiotropic PPARgamma coactivator (PGC) from Tox21 10K library - cell viability counter screen (AID 1224840; active means well fitted cell-killing curve with a large enough effect in the repeat runs, not every such curve was filed as active; further: nearly all actives have a fitted effect of over 40% in size)
# Summary of the method: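 Fluorescence read-out of CellTiter-Fluor viability reagent, added after cells had been exposed to compound in DMSO for 17.5 h at 37 C; 30 min development at 37 C/5% CO2. Cells: PGC/ERR line, 2,000/well.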
# [10] = qHTS assay to identify small molecule agonists of the estrogen related receptor signaling pathway with the pleiotropic PPARgamma coactivator (PGC) from Tox21 10K library (AID 1224842); further: nearly all actives have a fitted effect of over 15% in size
# Summary of the method: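 Luminescence from One-Glo (30 min, room temperature) measured after PGC/ERR cells had 18 h at 37 C with pinned compound (23 nL in DMSO). Cells had been seeded at 2,000 per well and pre-incubated 6 h.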
# Chain of Thyrotropin receptor (Homo sapiens) (P16473 whole entry, looked up): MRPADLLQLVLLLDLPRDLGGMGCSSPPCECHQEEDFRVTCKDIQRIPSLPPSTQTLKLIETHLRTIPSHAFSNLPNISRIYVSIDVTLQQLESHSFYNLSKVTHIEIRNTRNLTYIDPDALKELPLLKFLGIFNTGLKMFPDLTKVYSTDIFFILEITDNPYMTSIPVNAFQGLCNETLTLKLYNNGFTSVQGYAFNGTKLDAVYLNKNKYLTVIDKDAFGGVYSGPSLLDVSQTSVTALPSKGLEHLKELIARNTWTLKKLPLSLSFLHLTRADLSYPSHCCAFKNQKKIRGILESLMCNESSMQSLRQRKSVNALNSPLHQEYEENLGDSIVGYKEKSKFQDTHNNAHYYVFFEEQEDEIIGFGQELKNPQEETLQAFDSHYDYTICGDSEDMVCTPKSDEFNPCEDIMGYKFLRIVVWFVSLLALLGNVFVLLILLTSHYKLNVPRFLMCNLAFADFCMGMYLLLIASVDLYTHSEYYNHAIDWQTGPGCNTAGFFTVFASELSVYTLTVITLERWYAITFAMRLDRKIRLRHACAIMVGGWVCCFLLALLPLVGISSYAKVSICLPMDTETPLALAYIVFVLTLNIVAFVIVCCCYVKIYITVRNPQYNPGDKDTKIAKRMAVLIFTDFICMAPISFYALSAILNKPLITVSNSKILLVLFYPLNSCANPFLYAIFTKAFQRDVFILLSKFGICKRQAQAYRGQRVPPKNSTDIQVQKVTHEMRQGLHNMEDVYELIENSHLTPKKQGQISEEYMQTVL
# Chain of Luciferin 4-monooxygenase (Photinus pyralis) (P08659 whole entry, looked up): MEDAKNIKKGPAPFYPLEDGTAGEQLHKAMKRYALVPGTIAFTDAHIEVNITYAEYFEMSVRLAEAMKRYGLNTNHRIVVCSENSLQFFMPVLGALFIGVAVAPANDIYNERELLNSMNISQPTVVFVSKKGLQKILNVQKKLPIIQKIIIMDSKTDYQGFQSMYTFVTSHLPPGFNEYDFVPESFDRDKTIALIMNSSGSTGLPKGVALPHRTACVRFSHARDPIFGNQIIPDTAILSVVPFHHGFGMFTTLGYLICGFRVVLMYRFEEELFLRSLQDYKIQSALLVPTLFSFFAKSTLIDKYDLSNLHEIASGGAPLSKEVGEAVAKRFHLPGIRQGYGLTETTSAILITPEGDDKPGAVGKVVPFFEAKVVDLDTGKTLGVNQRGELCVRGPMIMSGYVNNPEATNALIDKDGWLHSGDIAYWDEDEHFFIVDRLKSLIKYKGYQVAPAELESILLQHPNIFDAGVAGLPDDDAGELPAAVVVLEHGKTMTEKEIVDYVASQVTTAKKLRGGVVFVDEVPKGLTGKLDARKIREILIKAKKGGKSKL
# Chain of Nuclear receptor subfamily 1 group I member 3 (Homo sapiens) (Q14994 whole entry, looked up): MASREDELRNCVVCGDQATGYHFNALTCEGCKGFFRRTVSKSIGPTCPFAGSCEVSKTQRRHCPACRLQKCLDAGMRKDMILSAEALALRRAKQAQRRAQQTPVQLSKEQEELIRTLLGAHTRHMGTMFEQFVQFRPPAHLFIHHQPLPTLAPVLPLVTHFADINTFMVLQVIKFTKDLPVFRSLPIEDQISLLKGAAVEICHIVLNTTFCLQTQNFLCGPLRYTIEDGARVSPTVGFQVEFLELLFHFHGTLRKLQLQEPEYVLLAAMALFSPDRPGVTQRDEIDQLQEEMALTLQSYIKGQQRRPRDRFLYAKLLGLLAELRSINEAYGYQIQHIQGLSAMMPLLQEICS
compound,measurement,setting,value
CC(C)(C)C(=O)O,Potency,[1],inactive
same,Potency,[2],inactive
same,Potency,[3],inactive
same,Potency,[4],inactive
same,Potency,[5],inactive
same,Potency,[6],inactive
same,Potency,[7],inactive
same,Potency,[8],inactive
COC(=O)c1cc(S(N)(=O)=O)ccc1OC,Potency,[1],inactive
same,Potency,[2],inactive
same,Potency,[3],inactive
same,Potency,[4],inactive
same,Potency,[9],inactive
same,Potency,[10],inactive
same,Potency,[7],inactive
same,Potency,[8],inactive
CCCCCCCCCCCC[N+](C)(C)CCCS(=O)(=O)[O-],Potency,[1],inactive
same,Potency,[2],inactive
same,Potency,[3],inactive
same,Potency,[4],inactive
same,Potency,[9],inactive
same,Potency,[7],inactive
same,Potency,[8],inactive
CCCCC/C(=C\c1ccccc1)CO,Potency,[1],inactive
same,Potency,[2],inactive
same,Potency,[3],inactive
same,Potency,[4],inactive
same,Potency,[9],inactive
same,Potency,[7],inactive
O=C(N[C@@H](c1ccccc1)[C@@H]1CCCCN1)c1cccc(C(F)(F)F)c1Cl,Potency,[1],inactive
same,Potency,[2],61.1 µM (active)
same,Potency,[3],61.1 µM (active)
same,Potency,[4],48.6 µM (active)
same,Potency,[5],inactive
same,Potency,[10],inactive
same,Potency,[7],inactive
same,Potency,[8],inactive
CC(=O)[C@H]1CC[C@H]2[C@@H]3C[C@H](C)C4=CC(=O)CC[C@]4(C)[C@H]3[C@@H](O)C[C@]12C,Potency,[1],inactive
same,Potency,[2],inactive
same,Potency,[3],inactive
same,Potency,[4],inactive
same,Potency,[6],inactive
same,Potency,[10],inactive
same,Potency,[7],inactive
same,Potency,[8],inactive
OCCSc1ccccc1,Potency,[1],inactive
same,Potency,[2],inactive
same,Potency,[3],inactive
same,Potency,[4],inactive
same,Potency,[9],inactive
same,Potency,[7],inactive
same,Potency,[8],21.9 µM (active)
CCCCCCCCCOC(C)=O,Potency,[1],inactive
same,Potency,[2],inactive
same,Potency,[3],inactive
same,Potency,[4],inactive
same,Potency,[5],inactive
same,Potency,[7],inactive
same,Potency,[8],inactive
CC(C)(CCl)c1ccccc1,Potency,[1],inactive
same,Potency,[2],inactive
same,Potency,[3],inactive
same,Potency,[4],inactive
same,Potency,[9],inactive
same,Potency,[7],inactive
same,Potency,[8],inactive
CC(=N\O)/C(C)=N/O,Potency,[1],inactive
same,Potency,[2],inactive
same,Potency,[3],inactive
same,Potency,[4],inactive
same,Potency,[5],inactive
same,Potency,[7],inactive
same,Potency,[8],inactive
CC1=NN(c2ccc(C(=O)O)cc2)C(=O)C1,Potency,[1],inactive
same,Potency,[2],inactive
same,Potency,[3],inactive
same,Potency,[4],inactive
same,Potency,[9],inactive
same,Potency,[8],inactive
O=C(O)c1ccccc1NCCc1ccccc1,Potency,[1],27.5 µM (active)
same,Potency,[2],inactive
same,Potency,[3],inactive
same,Potency,[4],inactive
same,Potency,[5],26.6 µM (active)
same,Potency,[6],inactive
same,Potency,[7],inactive
same,Potency,[8],inactive
CC1CC(=O)NN=C1c1ccc(NCC(C)(C)NCC(O)COc2cc(Cl)ccc2C#N)cc1 (configuration not stated),Potency,[1],inactive
same,Potency,[2],inactive
same,Potency,[3],inactive
same,Potency,[4],inactive
same,Potency,[9],inactive
same,Potency,[10],inactive
same,Potency,[7],1.19 µM (active)
CC(C)C(OC(=O)c1ccccc1)C(C)(C)COC(=O)c1ccccc1 (configuration not stated),Potency,[1],inactive
same,Potency,[2],inactive
same,Potency,[3],inactive
same,Potency,[4],inactive
same,Potency,[9],inactive
same,Potency,[8],inactive
CC1=C(C=O)C(C)(C)CCC1,Potency,[1],inactive
same,Potency,[2],inactive
same,Potency,[3],inactive
same,Potency,[4],inactive
same,Potency,[9],inactive
same,Potency,[7],inactive
same,Potency,[8],inactive
CC(=O)CC(c1ccc([N+](=O)[O-])cc1)c1c(O)c2ccccc2oc1=O (configuration not stated),Potency,[1],inactive
same,Potency,[2],inactive
same,Potency,[3],inactive
same,Potency,[4],inactive
same,Potency,[9],inactive
same,Potency,[7],inactive
same,Potency,[8],inactive
O=C(OCCOCCO)c1ccccc1Nc1cccc(C(F)(F)F)c1,Potency,[1],inactive
same,Potency,[2],inactive
same,Potency,[3],inactive
same,Potency,[4],inactive
same,Potency,[5],inactive
same,Potency,[7],inactive
same,Potency,[8],inactive
Oc1ccc(Nc2ccccc2)cc1,Potency,[1],inactive
same,Potency,[2],inactive
same,Potency,[3],inactive
same,Potency,[4],inactive
same,Potency,[6],inactive
same,Potency,[7],inactive
COC(OC)(C(=O)c1ccccc1)c1ccccc1,Potency,[1],inactive
same,Potency,[2],inactive
same,Potency,[3],inactive
same,Potency,[4],inactive
same,Potency,[9],inactive
same,Potency,[7],inactive
same,Potency,[8],inactive
Cc1occc1C(=O)Nc1ccc(C(=O)N2CCC(F)(F)/C(=C\C(=O)N3CCC(N4CCCCC4)CC3)c3ccccc32)cc1,Potency,[1],inactive
same,Potency,[2],inactive
same,Potency,[3],inactive
same,Potency,[4],inactive
same,Potency,[10],inactive
same,Potency,[7],inactive
same,Potency,[8],inactive
Nc1ccc(C(=O)OCCCOC(=O)c2ccc(N)cc2)cc1,Potency,[1],inactive
same,Potency,[2],inactive
same,Potency,[3],inactive
same,Potency,[4],inactive
same,Potency,[5],30.6 µM (active)
same,Potency,[8],inactive
O=Cc1c(Cl)cccc1Cl,Potency,[1],inactive
same,Potency,[2],inactive
same,Potency,[3],inactive
same,Potency,[4],inactive
same,Potency,[10],inactive
same,Potency,[7],inactive
same,Potency,[8],inactive
Cc1ccc(Nc2nccc(N(C)c3ccc4c(C)n(C)nc4c3)n2)cc1S(N)(=O)=O,Potency,[1],30.9 µM (active)
same,Potency,[2],inactive
same,Potency,[3],inactive
same,Potency,[4],inactive
same,Potency,[5],4.73 µM (active)
same,Potency,[6],23.7 µM (active)
same,Potency,[10],inactive
same,Potency,[8],inactive
CO[C@H]1O[C@H](CO)[C@@H](O)[C@H](O)[C@H]1O,Potency,[1],inactive
same,Potency,[2],inactive
same,Potency,[3],inactive
same,Potency,[4],inactive
same,Potency,[5],inactive
same,Potency,[6],inactive
same,Potency,[7],inactive
same,Potency,[8],inactive
CC1=CC(=O)CC(C)(C)C1(O)/C=C/C(C)=C\C(=O)O (configuration not stated),Potency,[1],inactive
same,Potency,[2],inactive
same,Potency,[3],inactive
same,Potency,[4],inactive
same,Potency,[9],inactive
same,Potency,[6],inactive
same,Potency,[10],inactive
same,Potency,[7],inactive
same,Potency,[8],inactive
NCC1CCCC(CN)C1 (configuration not stated),Potency,[1],inactive
same,Potency,[2],inactive
same,Potency,[3],inactive
same,Potency,[4],inactive
same,Potency,[9],inactive
same,Potency,[6],inactive
same,Potency,[10],inactive
same,Potency,[8],inactive
CCCCCCCCCCCCCCCCBr,"activity change, negative = inhibition",[1],1.26% [at 23.6 µM]
same,"viability change, negative = cytotoxic",[2],0.618% [at 19 µM]
same,"activity change, negative = cytotoxicity",[3],-0.0926% [at 19 µM]
same,"activity, negative = inhibition",[4],-0.414% [at 19 µM]
same,"viability change, negative = cytotoxic",[9],7.8% [at 19 µM]
same,"activity, negative = inhibition",[6],36.1% [at 19 µM]
same,activation,[7],-0.411% [at 19 µM]
same,"activity change, negative = cytotoxicity",[8],-1.79% [at 15.8 µM]
CCCCN(CCCC)CCCOC(=O)c1ccc(N)cc1,Potency,[1],inactive
same,Potency,[2],inactive
same,Potency,[3],inactive
same,Potency,[4],inactive
same,Potency,[5],26.6 µM (active)
same,Potency,[7],inactive
same,Potency,[8],inactive
